Results published in PubChem BioAssay (NCI).
About 83,000 compounds went through this panel and 20% of them were active in at least one assay; those are over-represented in the sample as a whole.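 The test compound was applied at a single concentration to cells in 96-well plates for 48 hours, and percent growth was recorded.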 Activity calls are given as the source filed them. The calls were made as follows: active = growth percent below 10; inactive = the rest.

Tests used:
Assay in all cases: NCI-60 one-dose screen, 48 h (100 = growth as untreated, 0 = no growth, -100 = all killed)
Settings in all cases: 10 µM unless noted
[1] = system: HCT-15 colon
[2] = system: HT29 colon
[3] = system: SNB-75 CNS
[4] = system: SNB-19 CNS
[5] = system: U251 CNS
[6] = system: PC-3 prostate
[7] = system: UACC-62 melanoma
[8] = system: LOX IMVI melanoma
[9] = system: SK-MEL-28 melanoma
[10] = system: SK-MEL-5 melanoma

Measured: growth

COc1ccc(-c2cc(=O)oc3ccc(Cl)cc23)cc1F
inactive: [1] 11.7% | [3] 46% | [4] 23.5% | [6] 11% | [7] 30.1% | [8] 21.9% | [9] 59.5%
active: [2] -5.75% | [5] 4.46%

OCC12CCCC(CO)(COC1)C2O (stereo not drawn)
inactive: [1] 106% | [2] 105% | [3] 96.4% | [4] 116% | [6] 99.7% | [10] 99.8% | [7] 107% | [8] 98.6% | [9] 107%

Cn1cc(-c2csc(-c3cn(CCCN4CCCCC4)c4ccc(F)cc34)n2)c2cccnc21
active: [10] -27.7% | [9] -78.9%
inactive: [1] 77.5% | [2] 75.2% | [3] 77.2% | [4] 90.3% | [5] 85.2% | [6] 71.5% | [8] 85.4%

O=C1c2cc3c(cc2-c2c1c1ccc(F)cc1c(=O)n2CCCN1CCOCC1)OCO3
inactive: [1] 72.5% | [2] 42% | [3] 53.9% | [4] 39.1% | [5] 14.2% | [6] 60% | [7] 13.3% | [9] 80.1%
active: [8] 8.74%

Cc1ccnc2c(OCc3ccccc3)cccc12
inactive: [1] 90.3% | [2] 99.4% | [3] 95.4% | [4] 100% | [5] 92.7% | [6] 96.8% | [7] 85.8% | [8] 87.4% | [9] 95.6%

COc1ccc(C(=O)c2ccc(C)cc2)c(OC)c1OC
inactive: [1] 50.1% | [2] 27% | [3] 64.7% | [4] 79.4% | [5] 60.9% | [6] 86.9% | [7] 67.6% | [8] 83.6% | [9] 85%

Cc1[c-]onc1C.Cc1[c-]onc1C.[Ag].[Ag].[NH-]S(=O)(=O)c1ccc(N=Nc2cc(N=Nc3ccc(S([NH-])(=O)=O)cc3)c3c(NC(=O)C(Cl)Cl)cccc3c2OC(=O)C(Cl)Cl)cc1
inactive: [1] 84.1% | [2] 78.3% | [3] 44.8% | [4] 86.6% | [6] 47.1% | [10] 24.2% | [7] 85.9% | [8] 81.4% | [9] 86.4%

CCCNc1nc(N(C)O)nc(N(C)O)n1
inactive: [1] 26.5% | [2] 40.7% | [3] 77.3% | [4] 38.3% | [5] 27.8% | [6] 51.9% | [7] 31.5% | [8] 22.9% | [9] 41.4%

CC(=O)Nc1cc(F)cc(C(F)(F)F)c1Cl
inactive: [1] 102% | [2] 101% | [3] 83.2% | [4] 106% | [5] 105% | [6] 95.7% | [7] 102% | [8] 92.1% | [9] 101%

COc1ccc(-c2cc(-c3cccs3)n(N=O)c(=O)c2C#N)cc1
inactive: [1] 129% | [2] 107% | [3] 88.9% | [4] 99.1% | [5] 112% | [6] 104% | [7] 95.4% | [8] 96.3% | [9] 124%

CC1(C)c2ccccc2C(=O)C1(Br)Cc1ccccc1 (stereo not drawn)
inactive: [1] 71.3% | [2] 67.4% | [3] 78.8% | [4] 81.1% | [5] 91% | [6] 77.4% | [7] 78.3% | [8] 78.7% | [9] 95.8%

Fc1ccc(Nc2ccc3c(OCCCN4CCOCC4)cccc3n2)cc1F
active: [2] 6.29% | [8] 6.82%
inactive: [1] 34% | [3] 66.6% | [4] 90.5% | [5] 64.2% | [6] 80.5% | [7] 62.4% | [9] 80.4%

N#CC1c2ccccc2-c2ccccc2N1C(=O)c1ccccc1 (stereo not drawn)
inactive: [1] 12.4% | [2] 12.3% | [3] 39.8% | [4] 53.6% | [5] 18.4% | [6] 26.6% | [7] 22.3% | [8] 29.9% | [9] 58.3%

Cn1cc(-c2csc(-c3cn(CCN)c4ccc(F)cc34)n2)c2cccnc21
inactive: [1] 55.9% | [2] 74.7% | [3] 75.7% | [4] 77.7% | [5] 81.4% | [6] 61.3% | [10] 57% | [8] 60.4% | [9] 98.2%

COc1cc2ncnc(Nc3ccc(OCc4cccc(F)c4)c(Cl)c3)c2cc1NC(=O)C1CCCC1
inactive: [1] 80.2% | [2] 82.3% | [3] 69.2% | [4] 83.3% | [5] 91.8% | [6] 63.3% | [10] 95% | [8] 87.5% | [9] 90.1%

Cn1c(=O)c2c(nc(Br)n2CC(=O)Nc2ccc(F)cc2)n(C)c1=O
inactive: [1] 115% | [2] 97.8% | [3] 83.4% | [4] 97.5% | [5] 100% | [6] 75.5% | [10] 104% | [8] 96.7% | [9] 118%

Cn1cc(-c2csc(-c3cn(CCN)c4ccccc34)n2)c2cccnc21
inactive: [1] 46.6% | [2] 30.3% | [3] 46.8% | [4] 65.3% | [6] 46.7% | [10] 23.7% | [8] 45.3% | [9] 73%
active: [5] -75%

O=S(=O)(NCCNc1cc(-c2cn(-c3ccccc3)nc2-c2cccc(O)c2)ccn1)c1ccccc1
inactive: [1] 17.9% | [2] 24.1% | [3] 78.4% | [4] 72.4% | [6] 30.1% | [10] 34% | [8] 54.7%

CCCCCCCN(CCCCCCC)C(=N)c1ccnc2ccccc12
active: [1] -72.1% | [2] -50.2% | [3] -68.3% | [4] -51.1% | [6] -22.4% | [10] -98.3% | [8] -94.4% | [9] -74.1%

O=C(N/N=C\c1ccccc1O)C1CC1
inactive: [1] 92.5% | [2] 107% | [3] 98.1% | [4] 101% | [6] 92% | [10] 109% | [7] 102% | [9] 114%

CCCCn1c(-c2ccc(O)cc2)cn2c3c(=O)[nH]c(=O)n(C)c3nc12
inactive: [1] 54.2% | [2] 77.6% | [3] 53.2% | [4] 82.5% | [6] 68.9% | [10] 51.9% | [7] 51.2% | [9] 74.7%

CCOC(=O)C1OC1(c1ccccc1)c1ccccc1 (stereo not drawn)
inactive: [1] 109% | [2] 107% | [3] 108% | [4] 107% | [6] 98.7% | [7] 98% | [8] 113% | [9] 119%

COc1ccc(/C=C/C(=O)NCC(C)O)cc1 (stereo not drawn)
inactive: [1] 102% | [2] 95.1% | [3] 84.7% | [4] 109% | [6] 94.5% | [10] 101% | [8] 97.2% | [9] 102%

N#CC1=C(N)Oc2c(sc3c(F)cccc23)C1c1ccc(Cl)cc1 (stereo not drawn)
active: [6] 8.41%
inactive: [1] 23.9% | [2] 15.6% | [3] 13.8% | [4] 29.2% | [10] 18.1% | [8] 30.3% | [9] 49.6%

Oc1ccccc1/C=N\NC(=S)Nc1ccc(F)cc1
active: [10] 6.1% | [7] 2.27%
inactive: [1] 21.8% | [2] 39.1% | [3] 43.1% | [4] 36% | [6] 40% | [9] 30.8%

CC(C)(C)c1nc(-c2ccc(O)c(O)c2)cs1
inactive: [1] 36.3% | [2] 92.6% | [3] 73.1% | [4] 72.1% | [6] 54% | [10] 54.4% | [8] 63.5% | [9] 87.8%

Cn1cccc1/C=C1/SC(=S)N(CCc2ccc(O)cc2)C1=O
inactive: [1] 22.7% | [2] 94.9% | [3] 41.2% | [4] 47.2% | [6] 69% | [10] 44.2% | [7] 24.9% | [9] 57.3%

Cc1ccncc1C(=O)O
inactive: [1] 104% | [2] 101% | [3] 86.6% | [4] 92.9% | [6] 90.1% | [10] 106% | [8] 94% | [9] 95.4%

COc1ccc(OC)c(-c2c(C#N)c(-c3ccco3)nc3c2c(-c2ccccc2)nn3-c2ccccc2)c1
inactive: [1] 96.9% | [2] 105% | [3] 84.5% | [4] 93.3% | [6] 83.7% | [10] 97% | [7] 76.6% | [9] 106%

Nc1c(C(=O)Nc2c(Cl)cccc2Cl)sc2nc3c(cc12)CCCC3
inactive: [1] 41.9% | [2] 43.3% | [3] 71.6% | [4] 82.8% | [6] 80% | [10] 83.1% | [8] 59.4%

CCC1C(=O)COC1=O (stereo not drawn)
inactive: [1] 103% | [2] 62.7% | [3] 91% | [4] 99.3% | [6] 74.3% | [10] 102% | [8] 93.2% | [9] 112%
